In the library only some 11% were active in any assay of this set; here they are far more common.
VP16 counter = Gal4-VP16 reporter inhibition counter-screen; Drosophila S2 Gal4-VP16 UAS-luciferase, luminescence, 20 h; Potency, µM (series often up to 53.6 µM), most hits filed as inhibitors; 3.5% of 310,000 active;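 further: Gal4-VP16 expression switched on by copper sulfate through the metallothionein promoter; nearly all actives have a fitted effect of over 50% in size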
IL-1B inflam inh = inflammasome signaling inhibition, IL-1 beta readout | THP-1 LPS/ATP IL-1B secretion, AlphaLISA, 16 h; active compounds read low | activity change, % at 57.5 µM | AID 743279 | 4.7% of 360,000 active; in the data active means activity change below about -50%; inconclusive means mostly about -30% to -49%
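THP-1 cells pretreated 1 hr with compounds (up to 57.5 uM final), then stimulated with LPS (250 ng/mL final) plus ATP (1.25 mM final); secreted IL-1B measured by AlphaLISA after 16 hr, decreased signal indicating inhibition.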
MCF10A rereplic = induces DNA re-replication in MCF 10a normal breast cells | MCF 10A DNA re-replication, Hoechst nuclear intensity, 48 h | Potency, µM (doses to about 46.1 µM), hits mostly activators | 2.9% of 350,000 active | AID 624296; further: nearly all actives have a fitted effect of over 50% in size
SW480 rereplic = induces DNA re-replication in SW480 colon adenocarcinoma cells | SW480 DNA re-replication, Hoechst DNA content imaging, 48 h | 1.8% of 340,000 active | Potency, µM (doses to about 46.1 µM), usual class: activators; further: nearly all actives have a fitted effect of over 55% in size
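DNA re-replication was detected as more nuclei of elevated Hoechst intensity after 48 hr exposure to compound (23 nL pinned per well of 250 cells).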
RORgamma inh = ROR gamma (mouse) transcription inhibition; Potency, µM (doses to about 53.6 µM), hits mostly inhibitors; P51450; 5.4% of 310,000 active; Drosophila S2 Gal4-RORgamma UAS-luciferase reporter, 20 h; further: nearly all actives have a fitted effect of over 60% in size
Target sequence (P51450 whole entry, looked up, the tested form may be a part): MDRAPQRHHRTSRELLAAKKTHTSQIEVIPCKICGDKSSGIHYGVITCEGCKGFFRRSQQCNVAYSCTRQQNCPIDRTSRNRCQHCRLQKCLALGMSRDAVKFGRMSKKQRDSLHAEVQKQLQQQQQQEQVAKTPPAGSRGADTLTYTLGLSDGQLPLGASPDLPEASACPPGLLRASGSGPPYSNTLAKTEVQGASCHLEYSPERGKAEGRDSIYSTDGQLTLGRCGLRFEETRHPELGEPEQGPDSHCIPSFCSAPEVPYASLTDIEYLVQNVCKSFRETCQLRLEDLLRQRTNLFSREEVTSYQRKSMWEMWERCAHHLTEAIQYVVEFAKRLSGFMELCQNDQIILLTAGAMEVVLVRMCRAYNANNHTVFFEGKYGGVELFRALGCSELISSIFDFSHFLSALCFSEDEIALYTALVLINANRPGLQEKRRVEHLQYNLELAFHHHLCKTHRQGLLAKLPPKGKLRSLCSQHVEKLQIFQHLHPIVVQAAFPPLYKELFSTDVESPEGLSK
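In this cell-based reporter format, copper sulfate (700 uM final) drives Gal4–ROR gamma fusion expression from a metallothionein promoter in Drosophila Schneider cells; compounds preincubated 1 hr, reporter read after 20 hr at ambient temperature.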
Hits are given with their value; i = inactive; ? = inconclusive; nt = no result given; [ ] = another dose, or the depositor's remark. Unless noted, the call rests on the fitted dose curve; in most records, active means well fitted curve in the direction sought with a large enough effect; inconclusive means small, poorly fitted or top-dose-only effect, or another doubt; inactive means no such curve, though single readings can be large; an effect the other way counts as inactive or inconclusive.

SMILES | VP16 counter | IL-1B inflam inh | MCF10A rereplic | SW480 rereplic | RORgamma inh
COc1ccc(C(CNC(=O)COc2ccccc2C)N2CCCCC2)cc1 (stereo not given) | nt | i | i | i | nt
CC(=O)NC(=S)Nc1ccc(NC(=S)NC(=O)c2cccs2)cc1 | i | i | i | i | i
O=C1N[C@H]2CC=C[C@H]2Nc2ccccc21 | nt | i | ? | ? | nt
Cc1nc2ccccc2n1C(c1cccnc1)c1nc2ccccc2[nH]1 (stereo not given) | nt | i | nt | nt | nt
COc1ccc(-c2csc(Nc3ccc(C)cn3)n2)cc1 | i | -67 | ? | i | i
O=C(Nc1nnc(-c2ccco2)o1)c1ccc(S(=O)(=O)N2CCCC2)cc1 | i | i | i | i | i
CCC/C(O)=C1\C(=O)CC(C)(C)CC1=Nc1cccc([N+](=O)[O-])c1 | i | i | ? | i | i
COc1cccc(C(=O)CC(=O)C(=O)Nc2ccc(C)cc2Cl)c1 | ? | i | ? | i | ?
Cc1ccc(NC(=O)/C=C/c2ccc([N+](=O)[O-])s2)cc1 | ? | -96 | 5.8µM | 8.2µM | ?
Fc1ccc2[nH]c3c(N4CCN(c5ccccc5)CC4)ncnc3c2c1 | nt | -55.4 | ? | i | i[0.365 µM]
CC1(C)N=C(SCC(=O)Nc2ccc(Cl)cc2)C(c2ccccc2)=N1 | i | -87 | i | i | i
COc1ccc(C2=Nn3c(nnc3-c3ccc(OC)c(OC)c3)SC2)cc1OC | i | nt | nt | nt | i
CCn1c(SCC(=O)NC2CC2)nnc1C(C)Oc1ccccc1 (stereo not given) | i | i | i | 21µM | i
Nc1ccc2nn(-c3ccccc3)nc2c1 | i | i | 18.4µM | 14.6µM | i
CCOC(=O)N1CCN(S(=O)(=O)c2ccc(C(=O)Nc3nc4ccccc4s3)cc2)CC1 | i | i | i | i | i
O=C1C2C3C=CC(C3)C2C(=O)N1c1ccc(Cc2ccncc2)cc1 (stereo not given) | 22.4µM | i | i | i | i
CCc1noc(C)c1C(=O)OCC(=O)Nc1nc(-c2ccc(F)c(F)c2)cs1 | nt | -80 | i | i | nt
Cc1cc(C)cc(-n2ccn(CC(=O)NCCc3ccccc3)c(=O)c2=O)c1 | i | i | i | i | i
C/C(Cn1nc([N+](=O)[O-])cc1C)=N\NC(=O)COc1ccccc1[N+](=O)[O-] | ? | i | i | i | i
CCN(CC)CCOC(=O)c1ccc(N/C=C(/C#N)c2nc(-c3ccc(OC)c(OC)c3)cs2)cc1 | ? | i | 18µM | 23µM | ?
CC(C)[C@H](NC(=O)c1ccccc1Cl)C(=O)Nc1nc(-c2ccccn2)cs1 | ? | i | i | ? | 7.9µM
COc1ccc(OC)c(NC(=O)CCN2CCN(C/C=C/c3ccccc3)CC2)c1 | i | i | i | i | i
C=C1C[C@H]2[C@@H]3C=C(C)C4=CC(=O)CC[C@]4(C)[C@H]3CC[C@]2(C)[C@@]1(OC(C)=O)C(C)=O | i | -73.6 | i | i | i
C[C@H]1CN([C@@H](C)CO)S(=O)(=O)c2ccc(Br)cc2O[C@@H]1CN(C)C(=O)CCN1CCCCC1 | nt | i | nt | nt | nt
CN(C)c1nn2c(-c3ccccc3)nnc2o1 | nt | i | nt | nt | nt
SMILES | VP16 counter | IL-1B inflam inh | MCF10A rereplic | SW480 rereplic | RORgamma inh
Cc1cc(C(F)(F)F)nn1Cc1n[nH]c(=S)n1-c1cccc(Cl)c1 | ? | i | ? | i | 11µM
CCCNC(=O)C1CC(=O)N(c2ccc(OCc3ccc(Cl)cc3)cc2)C1 (stereo not given) | i | i | i | i | i[1.91 µM]
Cc1ccc(C(C(=O)NC2CCCCC2)N(C(=O)Cc2c[nH]c3ccccc23)c2ccccc2C)o1 (stereo not given) | ? | i | ? | ? | i[10 µM]
O=C(Nc1ccc(SC(F)F)cc1)C12CCC(CC1)C2 | i | ? | i | i | ?
Oc1ccc(-c2csc(Nc3ccccn3)n2)cc1 | i | -73 | i | i | i
Clc1ccc(CSc2ncccn2)cc1 | i | i | i | i | i
O=C(CCCn1c(=S)[nH]c2ccsc2c1=O)NC1CCCCC1 | ? | i | i | i | 20µM
Cc1noc(C)c1C(=O)N1CCCC(C(=O)c2cccc(C(F)(F)F)c2)C1 (stereo not given) | i | i | i | 5.8µM | i
CCCCCOc1ccc(NC(=O)C(=O)NCC2CCCN2CC)cc1 (stereo not given) | i | i | 14.6µM | i | i
COc1cc(SSc2cc(OC)cc([N+](=O)[O-])c2N)c(N)c([N+](=O)[O-])c1 | i | -77 | i | i | ?
COc1ccccc1NS(=O)(=O)c1cc2c3c(c1)CCN3C(=O)CC2 | nt | i | i | i | nt
O=C(/C=C/c1ccc(Cl)cc1)N1CCN(Cc2ccccc2)CC1 | i | -75 | i | i | i
O=C(Nc1ncn[nH]1)c1ccc(Cl)c(Cl)c1 | nt | i | i | i | nt
Cc1[nH]n(-c2ccccc2)c(=O)c1C(=O)Nc1ccccc1 | i | i | i | i | i
O=C(CN1c2ccccc2Sc2ccccc21)NNC(=O)Nc1cccc(Cl)c1 | i | -88 | 23µM | ? | i
NS(=O)(=O)c1ccc(NC(=O)Nc2ccc(S(N)(=O)=O)cc2)cc1 | i | i | i | i | i
COc1ccc(CNC(=S)Nc2ccccc2Cl)cc1 | ? | i | i | ? | 18µM
Cc1ccn2cc(-c3cc4ccccc4oc3=O)nc2c1 | ? | i | i | i | 2.5µM
Cc1cc(N/N=C/c2cccc(Br)c2)nc2ccccc12 | ? | i | i | i | 11µM
Clc1nc(-c2ccccc2)c2ccccc2n1 | i | i | i | i | i
Cn1c(C(=O)N2CCN(c3ccc(Cl)cc3)CC2)cc2c(=O)[nH]c3ccccc3c21 | i | ? | ? | i | i
CCCn1c(=O)c(C(=O)NNS(=O)(=O)c2ccc(Cl)cc2)c(O)c2ccccc21 | ? | ? | 14.6µM | i | i
O=C(N/N=C/c1ccc[nH]1)c1ccc(COc2cccc3cccnc23)cc1 | 14µM | -89 | ? | i | 13µM
CCc1c(C(=O)NNC(=S)NCC(C)C)csc1C | 18µM | i | i | i | 1.8µM
Cc1ccc(S(=O)(=O)c2c(C)nn(C(C)(C)C)c2OC(=O)c2ccco2)cc1 | ? | i | 13µM | i | i
SMILES | VP16 counter | IL-1B inflam inh | MCF10A rereplic | SW480 rereplic | RORgamma inh
Cc1ccc(NC(=S)N=Nc2c(O)[nH]c3ccccc23)cc1 | 1.3µM | i | ? | ? | 0.32µM
Cn1c(=O)c2c(nc(Br)n2C/C=N/NC(N)=S)n(C)c1=O | i | nt | ? | ? | 5.01µM
COC(=O)c1cc(OC)c(OC)cc1NC(=S)NC(=O)c1ccco1 | i | i | i | i | 8.91µM
Cc1ccc(NC(=S)Nc2ccc(OC(F)F)c(Cl)c2)cc1F | ? | -95.0 | i | i | ?
O=C1N=C2SCCN2C(=O)C1Cc1ccc(Cl)cc1 (stereo not given) | i | nt | i | i | i
COc1cccc(C(=O)N(Cc2nc(-c3ccc(C)cc3)no2)C(C)C)c1 | i[0.365 µM] | i | i | i | i
